# The source made the active and inactive calls. How the source made its calls: active means hit-call score of the fitted dose curve at least 0.9, where 1 is the maximum; inactive means score below 0.9.
# Read-out: Fatty acid synthase (Homo sapiens) (UniProt P49327)
# Experiment: LTEA_HepaRG_FASN: Life Technologies and Expression Analysis (LTEA) Assay for Fatty Acid Synthase (FASN) using HepaRG (AID 2283448);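 on AC50: differentiated human HepaRG liver cells in serum-free induction medium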
# Conditions: mRNA level, 48 h; actives raise or lower the signal
# Procedure, shortened: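 Transcript-level assay: HepaRG liver cells are treated for 48 h across an eight-point range topping at 100 uM, and FASN mRNA, normalized to three housekeeping genes, is compared with DMSO controls in both directions.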
# Sequence of Fatty acid synthase (Homo sapiens) (P49327 whole entry, looked up): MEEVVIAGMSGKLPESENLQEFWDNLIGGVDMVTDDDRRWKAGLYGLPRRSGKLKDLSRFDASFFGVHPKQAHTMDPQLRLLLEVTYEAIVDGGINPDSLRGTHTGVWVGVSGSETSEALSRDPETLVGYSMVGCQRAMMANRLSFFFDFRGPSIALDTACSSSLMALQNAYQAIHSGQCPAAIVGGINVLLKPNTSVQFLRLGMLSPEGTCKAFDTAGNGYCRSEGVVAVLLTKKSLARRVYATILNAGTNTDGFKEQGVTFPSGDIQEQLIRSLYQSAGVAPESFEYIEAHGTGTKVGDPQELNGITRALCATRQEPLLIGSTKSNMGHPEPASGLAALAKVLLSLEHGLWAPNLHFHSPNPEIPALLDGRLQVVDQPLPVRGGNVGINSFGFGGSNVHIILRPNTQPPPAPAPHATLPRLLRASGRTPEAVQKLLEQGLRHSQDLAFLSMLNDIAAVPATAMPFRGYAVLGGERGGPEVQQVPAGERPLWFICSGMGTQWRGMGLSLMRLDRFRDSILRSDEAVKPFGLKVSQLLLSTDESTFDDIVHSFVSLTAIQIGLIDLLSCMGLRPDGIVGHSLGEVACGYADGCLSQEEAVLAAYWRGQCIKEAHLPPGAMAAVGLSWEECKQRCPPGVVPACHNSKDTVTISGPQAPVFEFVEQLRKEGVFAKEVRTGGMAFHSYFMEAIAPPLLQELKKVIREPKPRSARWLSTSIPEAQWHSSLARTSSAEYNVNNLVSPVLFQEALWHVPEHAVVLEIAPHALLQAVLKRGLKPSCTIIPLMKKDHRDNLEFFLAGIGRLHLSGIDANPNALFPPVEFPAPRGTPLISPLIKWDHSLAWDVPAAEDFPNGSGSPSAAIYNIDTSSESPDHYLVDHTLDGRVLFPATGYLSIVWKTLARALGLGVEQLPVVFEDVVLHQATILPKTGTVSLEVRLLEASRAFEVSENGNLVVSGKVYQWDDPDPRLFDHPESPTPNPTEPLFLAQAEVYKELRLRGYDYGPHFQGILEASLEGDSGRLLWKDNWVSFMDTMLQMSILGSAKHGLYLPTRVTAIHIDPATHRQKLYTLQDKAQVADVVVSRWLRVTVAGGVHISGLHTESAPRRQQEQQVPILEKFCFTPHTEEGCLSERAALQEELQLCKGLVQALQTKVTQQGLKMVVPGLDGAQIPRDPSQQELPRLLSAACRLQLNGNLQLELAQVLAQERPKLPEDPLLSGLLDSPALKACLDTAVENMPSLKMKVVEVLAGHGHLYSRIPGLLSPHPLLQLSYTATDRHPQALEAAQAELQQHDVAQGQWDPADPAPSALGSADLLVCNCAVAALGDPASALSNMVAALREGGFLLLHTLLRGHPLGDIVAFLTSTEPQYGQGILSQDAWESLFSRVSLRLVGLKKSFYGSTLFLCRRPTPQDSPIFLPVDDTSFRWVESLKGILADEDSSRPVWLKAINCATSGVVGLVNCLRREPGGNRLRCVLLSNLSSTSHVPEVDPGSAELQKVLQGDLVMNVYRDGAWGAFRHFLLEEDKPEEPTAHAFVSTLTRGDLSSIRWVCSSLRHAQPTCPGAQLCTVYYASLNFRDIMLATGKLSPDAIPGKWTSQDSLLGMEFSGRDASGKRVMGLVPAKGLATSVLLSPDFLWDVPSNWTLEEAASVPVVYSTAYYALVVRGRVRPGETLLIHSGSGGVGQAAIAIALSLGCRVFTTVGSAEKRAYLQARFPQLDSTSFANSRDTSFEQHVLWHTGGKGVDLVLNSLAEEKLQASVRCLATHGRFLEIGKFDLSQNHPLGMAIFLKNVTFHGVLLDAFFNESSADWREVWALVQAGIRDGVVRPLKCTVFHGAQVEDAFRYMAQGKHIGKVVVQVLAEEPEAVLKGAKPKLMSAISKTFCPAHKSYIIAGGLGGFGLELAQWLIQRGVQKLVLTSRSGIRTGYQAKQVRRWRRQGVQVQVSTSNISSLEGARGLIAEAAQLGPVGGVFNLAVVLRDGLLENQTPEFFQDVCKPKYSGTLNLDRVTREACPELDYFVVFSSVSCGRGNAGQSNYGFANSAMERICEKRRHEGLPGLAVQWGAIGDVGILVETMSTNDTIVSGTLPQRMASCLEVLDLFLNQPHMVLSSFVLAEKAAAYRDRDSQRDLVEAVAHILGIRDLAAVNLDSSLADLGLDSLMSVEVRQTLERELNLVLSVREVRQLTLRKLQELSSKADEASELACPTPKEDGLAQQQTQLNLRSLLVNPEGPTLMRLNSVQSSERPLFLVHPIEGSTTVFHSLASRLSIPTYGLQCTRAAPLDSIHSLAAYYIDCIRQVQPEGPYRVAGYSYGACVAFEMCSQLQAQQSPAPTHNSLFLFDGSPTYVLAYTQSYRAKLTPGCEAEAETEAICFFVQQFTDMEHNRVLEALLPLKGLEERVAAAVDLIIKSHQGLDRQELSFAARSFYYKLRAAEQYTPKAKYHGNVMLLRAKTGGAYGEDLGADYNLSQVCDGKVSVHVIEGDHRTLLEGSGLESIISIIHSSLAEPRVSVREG
SMILES,outcome,AC50
c1cc(-c2ccncc2)ccn1,inactive,–
CCNc1cccc(C)c1,inactive,–
CC=Cc1ccc(O)c(OC)c1,inactive,–
CCOc1ccc2c(c1)C(C)=CC(C)(C)N2,inactive,–
Oc1ccc2ccccc2c1N=Nc1ccccc1,–,1.16 µM (active)
NC(=O)Cn1c(=O)cc(CCN2CCN(c3nccc4sccc34)CC2)c2ccc(F)cc21,–,29.5 µM (active)
Oc1ccc2c(c1)OC[C@@H](N1CCC(O)(c3ccc(F)cc3)CC1)[C@H]2O,inactive,–
O=c1[nH]cc(F)c(=O)[nH]1,inactive,–
COc1ccc2c(c1)c(CC(=O)O)c(C)n2C(=O)c1ccc(Cl)cc1,inactive,–
COC(=O)c1ccc(O)cc1,inactive,–
